Out of some 5,500 compounds screened, about 2,000 (36%) were called active. Roughly 18% stayed inconclusive and do not appear here. Cut-off read from the data, not from the text of the source: active = normalized growth mostly below about 0.91 (no sharp cut-off); inconclusive = no clear call, values can overlap the other calls; inactive = mostly above about 0.92. This is one part of the list.
Experiment: chemical genetic growth profiling, strain panel (AID 1159580);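 note: tested at 20 µM; growth read once vehicle control cultures reached saturation at 30 °C; 1 = growth at the plate median or of vehicle wells; lower values mean less growth of the strain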
Settings: S. cerevisiae deletion strains, growth OD

Measured: normalized growth

CCCCCc1ccc(-c2nc(SCC(C)=O)n[nH]2)cc1
inactive: locus YAR019C, strain CDC15, stronger effect = lower value 0.933 | locus YBL105C, strain PKC1, stronger effect = lower value 0.95 | locus YBR135W, strain CKS1, stronger effect = lower value 0.959 | locus YBR136W, strain MEC1, stronger effect = lower value 0.948 | locus YBR160W, strain CDC28, stronger effect = lower value 0.947 | locus YDL017W, strain CDC7, stronger effect = lower value 0.957 | locus YDL028C, strain MPS1, stronger effect = lower value 0.932 | locus YDL101C, strain DUN1, stronger effect = lower value 0.956 | locus YDL108W, strain KIN28, stronger effect = lower value 0.949 | locus YDL132W, strain cdc53, stronger effect = lower value 0.971 | locus YDL214C, strain PRR2, stronger effect = lower value 0.835 | locus YDR052C, strain DBF4, stronger effect = lower value 0.97 | locus YDR054C, strain cdc34, stronger effect = lower value 0.922 | locus YDR226W, strain ADK1, stronger effect = lower value 0.942 | locus YDR477W, strain SNF1, stronger effect = lower value 0.773 | locus YER123W, strain YCK3, stronger effect = lower value 0.761 | locus YER133W, strain GLC7, stronger effect = lower value 0.838 | locus YFL009W, strain cdc4, stronger effect = lower value 0.926 | locus YFL029C, strain CAK1, stronger effect = lower value 0.938 | locus YFR003C, strain YPI1, stronger effect = lower value 0.96 | locus YFR019W, strain FAB1, stronger effect = lower value 0.885 | locus YFR028C, strain CDC14, stronger effect = lower value 0.962 | locus YGR040W, strain KSS1, stronger effect = lower value 0.748 | locus YGR052W, strain FMP48, stronger effect = lower value 0.734 | locus YGR092W, strain DBF2, stronger effect = lower value 0.662 | locus YHR079C, strain IRE1, stronger effect = lower value 0.636 | locus YHR082C, strain KSP1, stronger effect = lower value 0.825 | locus YHR205W, strain SCH9, stronger effect = lower value 0.799 | locus YIL147C, strain SLN1, stronger effect = lower value 0.937 | locus YJL095W, strain BCK1, stronger effect = lower value 0.658 | locus YJL128C, strain PBS2, stronger effect = lower value 0.846 | locus YJL157C, strain FAR1, stronger effect = lower value 0.85 | locus YJR016C, strain ILV3, stronger effect = lower value 0.953 | locus YJR066W, strain TOR1 (second series), stronger effect = lower value 0.73 | locus YJR066W, strain TOR1, stronger effect = lower value 0.721 | locus YKL067W, strain YNK1, stronger effect = lower value 0.831 | locus YKL193C, strain SDS22, stronger effect = lower value 0.95 | locus YKL203C, strain TOR2, stronger effect = lower value 0.875 | locus YLR133W, strain CKI1, stronger effect = lower value 0.86 | locus YLR403W, strain SFP1, stronger effect = lower value 0.829 | locus YML070W, strain DAK1, stronger effect = lower value 0.784 | locus YMR001C, strain CDC5, stronger effect = lower value 0.94 | locus YMR205C, strain PFK2 (second series), stronger effect = lower value 0.864 | locus YMR277W, strain FCP1, stronger effect = lower value 0.932 | locus YNL006W, strain LST8, stronger effect = lower value 0.947 | locus YNL020C, strain ARK1, stronger effect = lower value 0.856 | locus YNL161W, strain CBK1, stronger effect = lower value 0.958 | locus YNL183C, strain NPR1, stronger effect = lower value 0.767 | locus YNL207W, strain RIO2, stronger effect = lower value 0.947 | locus YNL222W, strain SSU72, stronger effect = lower value 0.948 | locus YNL307C, strain MCK1 (second series), stronger effect = lower value 0.826 | locus YOL078W, strain AVO1, stronger effect = lower value 0.963 | locus YOL136C, strain PFK27, stronger effect = lower value 0.82 | locus YOR061W, strain CKA2, stronger effect = lower value 0.8 | locus YOR119C, strain RIO1, stronger effect = lower value 0.779 | locus YOR231W, strain MKK1, stronger effect = lower value 0.661 | locus YOR329C, strain SCD5, stronger effect = lower value 0.949 | locus YPL031C, strain PHO85, stronger effect = lower value 0.749 | locus YPL153C, strain RAD53, stronger effect = lower value 0.688 | locus YPL204W, strain HRR25, stronger effect = lower value 0.702 | locus YPL209C, strain IPL1, stronger effect = lower value 0.96 | locus YPR025C, strain CCL1, stronger effect = lower value 0.954 | locus YPR106W, strain ISR1, stronger effect = lower value 0.928 | locus YPR111W, strain DBF20, stronger effect = lower value 0.913 | strain NNK1, stronger effect = lower value 0.934 | strain TSCII, stronger effect = lower value 0.936
active: locus YHR030C, strain SLT2, stronger effect = lower value 0.565 | locus YKL048C, strain ELM1, stronger effect = lower value 0.688 | locus YKL101W, strain HSL1, stronger effect = lower value 0.714 | locus YLR113W, strain HOG1, stronger effect = lower value 0.585 | locus YPL256C, strain CLN2, stronger effect = lower value 0.6

Reference: PubChem BioAssay AID1159580 (chemical genetic matrix, 2015)
